“And” between values parts separate entries of the source, which are not always exact repeats. Equal values may be shown once. Among all 5,500 compounds or so, about 2,000 (36%) were called active. Not shown: some 18% with an inconclusive outcome. No stated cut-off is given here; in the data, active means normalized growth mostly below about 0.91 (no sharp cut-off); inconclusive means no clear call, values can overlap the other calls; inactive means mostly above about 0.92. The list shows a part of the results.
Assay: chemical genetic growth profiling, strain panel (AID 1159580);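 further: tested at 20 µM; growth read once vehicle control cultures reached saturation at 30 °C; 1 = growth at the plate median or of vehicle wells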
Conditions: S. cerevisiae deletion strains, growth OD

Measured: normalized growth

COc1ccc2c(c1)O[C@@H]1COc3cc(OC)c(OC)cc3[C@@H]1C2=O
active: locus YAL026C, strain drs2, stronger effect = lower value 0.694 | locus YAL030W, strain snc1, stronger effect = lower value 0.663 | locus YBL061C, strain skt5, stronger effect = lower value 0.707 | locus YBR009C, strain hhf1, stronger effect = lower value 0.34 | locus YBR023C, strain chs3, stronger effect = lower value 0.819 | locus YBR231C, strain swc5, stronger effect = lower value 0.554 | locus YBR279W, strain paf1, stronger effect = lower value 0.527 | locus YCL011C, strain gbp2, stronger effect = lower value 0.674 | locus YCL016C, strain dcc1, stronger effect = lower value 0.614 | locus YCL029C, strain bik1, stronger effect = lower value 0.68 | locus YCL061C, strain MRC1, stronger effect = lower value 0.354 | locus YCL069W, strain vba3, stronger effect = lower value 0.384 | locus YCR088W, strain abp1, stronger effect = lower value 0.823 | locus YDL074C, strain BRE1, stronger effect = lower value 0.676 | locus YDL101C, strain DUN1, stronger effect = lower value 0.669 | locus YDL134C, strain PPH21, stronger effect = lower value 0.68 | locus YDL192W, strain arf1, stronger effect = lower value 0.893 | locus YDR101C, strain arx1, stronger effect = lower value 0.913 | locus YDR162C, strain NBP2, stronger effect = lower value 0.752 | locus YDR195W, strain ref2 0.842 | locus YDR297W, strain sur2, stronger effect = lower value 0.652 | locus YDR318W, strain mcm21, stronger effect = lower value 0.516 | locus YDR334W, strain swr1, stronger effect = lower value 0.427 | locus YDR335W, strain msn5, stronger effect = lower value 0.867 | locus YDR392W, strain spt3, stronger effect = lower value 0.131 | locus YDR502C, strain sam2, stronger effect = lower value 0.831 | locus YEL003W, strain gim4, stronger effect = lower value 0.531 | locus YEL061C, strain CIN8 (second series), stronger effect = lower value 0.257 | locus YEL061C, strain CIN8, stronger effect = lower value 0.315 | locus YER015W, strain faa2, stronger effect = lower value 0.693 | locus YER016W, strain bim1, stronger effect = lower value 0.818 | locus YER110C, stronger effect = lower value 0.799 | locus YER111C, strain swi4, stronger effect = lower value 0.423 | locus YER155C, strain BEM2 (second series), stronger effect = lower value 0.163 | locus YER155C, strain BEM2, stronger effect = lower value 0.426 | locus YER167W, strain BCK2, stronger effect = lower value 0.684 | locus YGL086W, strain mad1, stronger effect = lower value 0.458 | locus YGL227W, strain vid30, stronger effect = lower value 0.28 | locus YGL248W, strain PDE1, stronger effect = lower value 0.649 | locus YGL253W, strain hxk2, stronger effect = lower value 0.633 | locus YGR135W, strain pre9, stronger effect = lower value 0.786 | locus YGR252W, strain gcn5, stronger effect = lower value 0.755 | locus YHR013C, strain ard1, stronger effect = lower value 0.558 | locus YHR079C, strain IRE1 (second series), stronger effect = lower value 0.814 | locus YHR094C, strain hxt1, stronger effect = lower value 0.699 | locus YHR129C, strain ARP1, stronger effect = lower value 0.489 | locus YHR142W, strain chs7, stronger effect = lower value 0.195 | locus YIL066C, strain RNR3, stronger effect = lower value 0.675 | locus YIR030C, strain dcg1, stronger effect = lower value 0.879 | locus YJL092W, strain hpr5, stronger effect = lower value 0.822 | locus YJL095W, strain BCK1 (second series), stronger effect = lower value 0.488 | locus YJL115W, strain asf1, stronger effect = lower value 0.819 | locus YJL129C, strain trk1, stronger effect = lower value 0.441 | locus YJL164C, strain tpk1, stronger effect = lower value 0.438 | locus YJL166W, strain qcr8, stronger effect = lower value 0.208 | locus YJL187C, strain SWE1 (second series), stronger effect = lower value 0.822 | locus YJL187C, strain SWE1, stronger effect = lower value 0.589
inactive: locus YAL021C, strain ccr4, stronger effect = lower value 0.977 | locus YBR021W, strain FUR4, stronger effect = lower value 0.897 | locus YBR171W, strain sec66, stronger effect = lower value 0.965 | locus YBR229C, strain ROT2, stronger effect = lower value 0.997 | locus YDL005C, strain med2, stronger effect = lower value 0.979 | locus YDL035C, strain GPR1, stronger effect = lower value 0.906 | locus YDL040C, strain nat1, stronger effect = lower value 0.967 | locus YDL185W, strain tfp1, stronger effect = lower value 0.935 | locus YDR001C, strain nth1, stronger effect = lower value 0.97 | locus YDR069C, strain doa4, stronger effect = lower value 1.02 | locus YDR137W, strain rgp1, stronger effect = lower value 0.995 | locus YDR150W, strain NUM1, stronger effect = lower value 0.977 | locus YDR159W, strain sac3, stronger effect = lower value 0.864 | locus YDR388W, stronger effect = lower value 0.975 | locus YEL037C, strain rad23, stronger effect = lower value 0.981 | locus YFR010W, strain ubp6, stronger effect = lower value 1.02 | locus YGL078C, strain dbp3, stronger effect = lower value 0.933 | locus YGL167C, strain pmr1, stronger effect = lower value 0.974 | locus YGL173C, strain kem1, stronger effect = lower value 0.954 | locus YGL240W, strain doc1, stronger effect = lower value 0.916 | locus YHR027C, strain rpn1, stronger effect = lower value 0.999 | locus YHR079C, strain IRE1, stronger effect = lower value 0.97 | locus YHR200W, strain rpn10, stronger effect = lower value 0.939 | locus YIL073C, strain SPO22, stronger effect = lower value 0.903 | locus YIL125W, strain kgd1, stronger effect = lower value 0.989 | locus YJL134W, strain LCB3, stronger effect = lower value 0.935 | locus YJL154C, strain vps35, stronger effect = lower value 0.982 | locus YJL168C, strain set2, stronger effect = lower value 0.978
0.547 (active) and 0.988 (inactive): locus YHR030C, strain SLT2, stronger effect = lower value
0.332 (active) and 0.966 (inactive): locus YJL095W, strain BCK1, stronger effect = lower value

Reference: PubChem BioAssay AID1159580 (chemical genetic matrix, 2015)
